30 compounds from PubChem BioAssay AID624330 (Southern Research Specialized Biocontainment Screening …, 2012) can be followed below.

Hit rate of the full screen: of about 340,000 compounds, about 2,100 (0.62%) were called active. These entries were drawn from the full list. Potency and affinity values are given separately. Unmarked numbers belong to inactive results.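 How the source made its calls: active means first-screen hits whose inhibition reached a set limit at any dose in the follow-up dose series; inconclusive means inhibition above the set first-screen limit but never retested; inactive means the rest.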

Chain of Rac GTPase-activating protein 1 (Homo sapiens) (Q9H0H5 whole entry, looked up): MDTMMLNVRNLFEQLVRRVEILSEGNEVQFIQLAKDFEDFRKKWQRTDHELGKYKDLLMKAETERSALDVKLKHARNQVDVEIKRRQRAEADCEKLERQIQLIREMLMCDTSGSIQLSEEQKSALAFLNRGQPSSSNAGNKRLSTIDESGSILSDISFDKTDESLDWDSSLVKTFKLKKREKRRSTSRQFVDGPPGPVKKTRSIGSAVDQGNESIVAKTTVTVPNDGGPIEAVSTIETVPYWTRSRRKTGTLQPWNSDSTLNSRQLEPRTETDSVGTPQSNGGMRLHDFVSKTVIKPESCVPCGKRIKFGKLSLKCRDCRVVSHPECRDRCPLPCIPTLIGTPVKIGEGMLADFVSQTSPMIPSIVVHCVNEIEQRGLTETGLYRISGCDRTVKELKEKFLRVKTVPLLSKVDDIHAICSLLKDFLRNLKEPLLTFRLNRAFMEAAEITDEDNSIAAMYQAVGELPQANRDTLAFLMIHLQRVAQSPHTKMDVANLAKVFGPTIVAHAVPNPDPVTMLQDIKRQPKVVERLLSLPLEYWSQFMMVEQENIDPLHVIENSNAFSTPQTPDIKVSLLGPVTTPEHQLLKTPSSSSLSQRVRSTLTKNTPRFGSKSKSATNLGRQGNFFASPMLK

This test has as its target Rac GTPase-activating protein 1 (Homo sapiens) (UniProt Q9H0H5). The test is described as follows: MgcRacGAP GTPase-activating activity inhibitors, confirmation, biochemical, ADP Hunter fluorescence, primary and confirmatory (AID 624330).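 Further: fluorescence reports GDP produced by GAP-driven GTP hydrolysis.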 The note with it: MgcRacGAP-stimulated Rac1 GTP hydrolysis, at 30 µM, hits give high values, GST-tagged Rac1 F28L mutant substrate.
A word on the inhibition: it is the relative decrease from the control value, in per cent. In the case of `O=C(Cn1[nH]c(=O)c2ccccc2c1=O)NC1CCN(Cc2ccccc2)CC1`, the inhibition was 5.55%. On to `COc1cc(C)c(S(=O)(=O)N2CCCC2)cc1C(C)C`, for which the inhibition was 3.94%. In the case of `COc1cc(C)c(-c2cc(C(=O)O)c(C)o2)cc1C(C)C`, the inhibition was 8.02%. In the case of `Nc1ccc2c(=O)[nH][nH]c(=O)c2c1`, the inhibition is 3.77%. Next, `Nc1ccc2c(c1)[nH]c(=O)c1ccccc12`: 21.4%; `C[C@H](CO)N1C[C@H](C)[C@@H](CN(C)S(=O)(=O)c2cccs2)Oc2ccc(NC(=O)NC3CCCCC3)cc2C1=O`: 3.35%. Next, `Cn1ccnc1Sc1nc2c(c(=O)n(C)c(=O)n2C)n1C`: 1.94%; `COc1cc(C(=O)Nc2cccc(S(=O)(=O)N3CCCC3)c2)c([N+](=O)[O-])cc1OC`: 4.7%; `S=c1[nH]nc2nnc3ccccc3n12`: 17.6%. Next, `Cn1c(=S)[nH]c2ccccc21`: 11.4%; `COc1cc(NC(=O)c2cccc(F)c2)cc(OC)c1OC`: 8.45%; `C=CCn1c2ccccc2c2n[nH]c(=S)nc21`: 3.05%. For `COCCNC(=O)c1c[nH]c2ccc(S(=O)(=O)N3CCC4(CC3)OCCO4)cc2c1=O`, the inhibition is 10.7%. On to `N#Cc1ccccc1N=C1CCCN1Cc1ccccc1`, for which the inhibition was 16.7%. Regarding `Cc1ccc(N=C2CCCCCN2C)c(C#N)c1`, the inhibition was 3.58%. Next, `CCc1ccc(OCC(O)Cn2c(N3CCCCC3)nc3c2c(=O)[nH]c(=O)n3C)cc1` (stereo not given): -4.27%; `O=C(Nc1ccccc1Cl)OCC#CCOC(=O)Nc1ccccc1Cl`: 11%; `O=C(Nc1ccccc1Cl)Oc1ccc(Cl)cc1Cl`: 9.61%.

Turning to `C[C@@H]1CN([C@@H](C)CO)C(=O)CCCn2nncc2CO[C@H]1CN(C)C(=O)Nc1ccc(N2CCCCC2)cc1`, the inhibition was 11.5%. The figure for `O=C(CCN1C(=O)/C(=C/c2ccccc2Cl)SC1=S)NN1CCOCC1` is 4.7%; for `Cn1nccc1NC(=O)Nc1cccc(Cl)c1Cl` it is 2.52%; for `CC(C)(C)c1nnc(N/N=C/c2ccccc2)n(N)c1=O` it is 8.65%. Next, `CC(C)(C)c1nnc(N/N=C/c2ccc(Br)cc2)n(N)c1=O`: 9.58%; `CCOc1ccc(NC(=O)CN(C)C(=O)c2cn(-c3ccc(F)cc3)nc2-c2cccc(OC)c2)cc1OCC`: 0.09%; `CC(OC(=O)/C=C/c1ccccc1)C(=O)Nc1ccc2c(c1)OCCO2` (stereo not given): 9.16%. With `O=C(NCCc1nc2ccccc2[nH]1)Nc1ccccc1`, the inhibition is 8.22%. With `COc1cccc(C(=O)Nc2cccc(NC(C)=O)c2)c1`, the inhibition was 10.6%. As for `NS(=O)(=O)c1cccc(NC(=O)c2cccc(-c3ccc(O)cc3)c2)c1`, the inhibition was 12.5%.

As for `COc1ccc(NC(=O)c2cc(OC)c(OC)c(OC)c2)cn1`, the inhibition is 7.64%.

As for `COc1ccc(NC(=O)c2cccc(Oc3ccccc3)c2)cn1`, the inhibition was 4.7%.
